“And” between values parts separate entries of the source, which are not always exact repeats. Equal values may be shown once. Inconclusive results are not listed. The source made the active and inactive calls. The call rests on the fitted dose curve; in most records, active means well fitted curve in the direction sought with a large enough effect; inconclusive means small, poorly fitted or top-dose-only effect, or another doubt; inactive means no such curve, though single readings can be large; an effect the other way counts as inactive or inconclusive.
Tests used:
[1] = Quantitative highthroughput screen to assess conditional lethalithy of NOMO1 cells grown in RPMI1640 with untreated serum (RPMI+s) (AID 1963876); further: nearly all actives have a fitted effect of over 35% in size;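 on viability: 100% = DMSO wells and 0% = empty wells without cells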
Procedure, shortened: (§1)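 Each medium arm—HPLM with 10% dialyzed FBS, or RPMI1640 with 5 mM glucose and 10% untreated or dialyzed FBS—was screened against an 11-point, 3-fold compound titration for 48 h at 37 °C, with CellTiter-Glo luminescence as endpoint.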

[2] = Quantitative highthroughput screen to assess conditional lethalithy of P12 Ichikawa cells grown in Human Plasma-Like Medium with dialyzed fetal bovine serum (HPLM+ds) (AID 1963879); settings: Potency: viability; further: nearly all actives have a fitted effect of over 35% in size; on viability: series mostly up to about 46 µM
Procedure, shortened: as §1

[3] = Quantitative highthroughput screen to assess conditional lethalithy of P12 Ichikawa cells grown in RPMI1640 with dialyzed fetal bovine serum (RPMI+ds) (AID 1963880); settings: Potency: P12-Ichikawa viability; further: nearly all actives have a fitted effect of over 35% in size;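 on viability: 100% = DMSO wells and 0% = empty wells on each plate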
Procedure, shortened: as §1

[4] = Quantitative highthroughput screen to assess conditional lethalithy of P12 Ichikawa cells grown in RPMI1640 with untreated serum (RPMI+s) (AID 1963881); settings: Potency: viability; further: nearly all actives have a fitted effect of over 35% in size;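 on viability: series mostly up to about 46 µM; 100% = DMSO wells and 0% = empty wells without cells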
Procedure, shortened: as §1

[5] = Quantitative highthroughput screen to assess conditional lethalithy of SEM cells grown in Human Plasma-Like Medium with dialyzed fetal bovine serum (HPLM+ds) (AID 1963882); further: nearly all actives have a fitted effect of over 35% in size; on viability: series mostly up to about 46 µM
Procedure, shortened: as §1

[6] = Quantitative highthroughput screen to assess conditional lethalithy of SEM cells grown in RPMI1640 with unreated serum (RPMI+s) (AID 1963883); further: nearly all actives have a fitted effect of over 35% in size;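 on viability: 100% = DMSO wells and 0% = empty wells without cells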
Procedure, shortened: as §1

[7] = Quantitative highthroughput screen to assess conditional lethalithy of SEM cells grown in RPMI1640 with dialyzed fetal bovine serum (RPMI+ds) (AID 1963884); further: nearly all actives have a fitted effect of over 35% in size;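 on viability: series mostly up to about 46 µM; 100% = DMSO control wells and 0% = empty wells without cells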
Procedure, shortened: as §1

[8] = Cellular viability qHTS for adrenocortical cancer (ACC) cell line SW-13 (AID 1963989); settings: SW-13 ACC cells viability, CellTiter-Glo, 48 h; activity (max response): stronger effect = lower value; further: nearly all actives have a fitted effect of over 65% in size;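 on activity (max response): cells grown in serum-free medium with ITS supplement; on the % scale 0 is the no-effect control and ±100 the full control effect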
Procedure, shortened: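 Luminescent ATP read-out (CellTiter-Glo, 20 min at room temperature) measured metabolically competent SW-13 cells after 48 h compound treatment. Final concentrations spanned up to 46 uM; bortezomib served as positive control.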

[9] = Cellular viability qHTS for adrenocortical cancer (ACC) cell line NCI-H295R (AID 1963990); further: nearly all actives have a fitted effect of over 60% in size
Procedure, shortened: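 IC50 and maximal efficacy derive from four-parameter logistic modelling of titration curves, with reads scaled between DMSO-only wells (0%) and doxorubicin hydrochloride (100% inhibition). Compounds spanned up to 46 uM over 48 h.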

[10] = Quantitative highthroughput screen to assess conditional lethalithy of NOMO1 cells grown in Human Plasma-Like Medium with dialyzed fetal bovine serum (HPLM+ds) (AID 1963878); further: nearly all actives have a fitted effect of over 35% in size;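 on viability: 100% = DMSO wells and 0% = empty wells on each plate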
Procedure, shortened: as §1
Potency means the concentration at half of the fitted maximal effect.

CC(C)(C)c1[nH]cnc1C=c1[nH]c(=O)c(=Cc2ccccc2)[nH]c1=O
active: Potency [1] 6.8 nM | Potency [2] 6.1 nM | Potency [3] 10.8 nM | Potency [4] 8.6 nM | Potency [5] 4.8 nM | Potency [6] 6.1 nM | Potency [7] 6.1 nM

CCOC(=O)[C@H]1O[C@H]1C(=O)N[C@@H](CC(C)C)C(=O)NCCC(C)C
active: Potency [1] 23500 nM
inactive: Potency [2] | Potency [3] | Potency [4] | Potency [5] | Potency [6] | Potency [7]

CN[C@@H](C)C(=O)N[C@H]1CCCC[C@H]2CC[C@@H](C(=O)N[C@@H](c3ccccc3)c3cn(CCCCc4ccc(CCCCn5cc([C@@H](NC(=O)[C@@H]6CC[C@@H]7CCCC[C@H](NC(=O)[C@H](C)NC)C(=O)N76)c6ccccc6)nn5)cc4)nn3)N2C1=O
inactive: Potency [1] | Potency [2] | Potency [3] | Potency [4] | Potency [5] | activity (max response) [8] -2.95% | Potency [9]

CC(=O)C1=C(O)C=C2Oc3c(C(C)=O)c(O)c(C)c(O)c3C2(C)C1=O (stereo not given)
inactive: Potency [6]
active: Potency [1] 296 nM | Potency [2] 1480 nM | Potency [3] 2960 nM | Potency [4] 1320 nM

CC(C)(C)NC(=O)[C@H]1CC[C@H]2[C@@H]3CC[C@H]4NC(=O)C=C[C@]4(C)[C@H]3CC[C@]12C
active: Potency [1] 2350 nM | Potency [2] 10500 nM | Potency [4] 11800 nM
inactive: Potency [5] | Potency [6] | Potency [7] | activity (max response) [8] -6.83% and 2.59% | Potency [9]

CC1COC2(CCN(c3nc(=O)c4cc(C(F)(F)F)cc([N+](=O)[O-])c4s3)CC2)O1 (stereo not given)
inactive: Potency [1] | Potency [10] | Potency [9]

Nc1ccc(-c2ccc3ncc4ccc(=O)n(-c5cccc(C(F)(F)F)c5)c4c3c2)cn1
active: Potency [1] 83.3 nM | Potency [2] 148 nM | Potency [8] 708 nM | Potency [9] 126 nM

O=C1NC(=O)[C@@H](c2cn3c4c(cccc24)CCC3)[C@H]1c1c[nH]c2ccccc12
active: Potency [1] 1870 nM | Potency [2] 1480 nM | Potency [4] 1320 nM | Potency [6] 590 nM

CCc1cc(C(C)=NOCc2ccc(C3CCCCC3)c(C(F)(F)F)c2)ccc1CN1CC(C(=O)O)C1
active: Potency [1] 8330 nM | Potency [2] 8330 nM | Potency [3] 7430 nM | Potency [4] 9350 nM | Potency [5] 7430 nM | Potency [6] 13200 nM

CC(=O)Oc1cc2c(s1)CCN(C(C(=O)C1CC1)c1ccccc1F)C2 (stereo not given)
inactive: Potency [9]
active: Potency [1] 14800 nM | Potency [10] 4690 nM | Potency [5] 18700 nM

— PubChem BioAssay (NCATS)
